Structures are written as SMILES.

The experiment concerns Human papillomavirus type 1a E7 protein (residues 1-88). Nature of the experiment: HPV1a E7 small-molecule binders, primary screen, biochemical, small-molecule microarray, residues 1-88, 635 nm (AID 1129). The following applies: small-molecule microarray binding, fluorescence 635 nm; higher = more signal.
For the compound `CCCC=C(CCC)[C@@H](NS(=O)(=O)c1ccc(-c2ccccc2)cc1)c1ccc(C(=O)OC)cc1`, the composite z-score is -0.997.

On to `COc1ccc([Si](C)(C)[C@@H]2[C@@H](CC(=O)N(CCO)Cc3ccccc3)O[C@]3(C(=O)N(Cc4cccc(N5CCC5=O)c4)c4ccccc43)[C@H]2C)cc1`, for which the composite z-score amounted to 1.1.

For the compound `CCC1=C2CN(Cc3ccccc3Br)[C@@H]([C@@H](O)Cc3ccccc3)C2C=CCC1` (stereo partly specified), the composite z-score came to 1.13.

Regarding `CO[C@H]1COC(=O)[C@H](C)COC(=O)[C@H](Cc2ccccc2)NC(=O)CC=C[C@H]1C`, the composite z-score was -1.55.

The compound `Cc1ccc(S[C@]2(C(=O)NC3CC3)CC(=O)N(Cc3cc(C(F)(F)F)cc(C(F)(F)F)c3)[C@@H]2c2ccc(CO)cc2)cc1` gave a composite z-score of 0.489.

Turning to `CCCC[C@@H]1C[C@H]1[C@@H](NC(=O)c1cccs1)c1ccc(Cl)cc1`, the composite z-score was -1.19.

The compound `COC(=O)C(CC#Cc1ccc2c(c1)[C@]1(C(=O)N2)[C@H](C(=O)N2CCCCCCC2)[C@H]2C(=O)O[C@H](c3ccccc3)[C@H](c3ccccc3)N2[C@@H]1c1ccc(O)cc1)C(=O)OC` yielded a composite z-score of -1.54.

In turn, `CC(C)N1CC=CC23O[C@@H]4/C=C\CCCOC(=O)C4[C@H]2C(=O)N(CCO)[C@@H]3C1=O` (stereo partly specified) returned a composite z-score of -0.328.

Consider `O=C1O[C@H](c2ccccc2)[C@H](c2ccccc2)N2[C@H]1[C@@H](C(=O)NC[C@H](O)c1ccccc1)[C@]1(C(=O)Nc3ccc(C#CC4=CCCCC4)cc31)[C@H]2c1ccc(OCCO)cc1`, for which the composite z-score is 1.19.

On to `Cc1ccc(S[C@]2(C(=O)NC(C)C)CC(=O)N(C3Cc4ccccc4C3)[C@@H]2c2ccc(CO)cc2)cc1`, for which the composite z-score amounted to 0.627.

`Cc1ccc(S[C@]2(C(=O)NCCCN(C)C)CC(=O)N(Cc3ccccc3)[C@@H]2c2ccc(CO)cc2I)cc1` showed a composite z-score of -0.0835.

Regarding `COc1ccc([C@H]2C[C@H]3C(Br)=C[C@]2(OC)C(=O)[C@]32CO2)cc1`, the composite z-score was found to be 0.0022.

In turn, `COC(=O)[C@H]1[C@@H]2COc3ccccc3[C@H]2N[C@H]1C(=O)OC` came in with a composite z-score of 0.0902.

`C=CC[C@]1(C(N)=O)N=C(c2ccc(OCCCO)cc2)O[C@H]1c1ccccc1CN=[N+]=[N-]` had a composite z-score of 0.928.

For the compound `CC(C)[Si](OCC[C@H]1O[C@]2(C(=O)N(Cc3ccccc3)c3ccccc32)[C@@H](C)[C@@H]1[Si](C)(C)O)(C(C)C)C(C)C`, the composite z-score is -0.694.

Regarding `CC(C)[Si](OCCCNS(=O)(=O)c1ccc(Br)cc1)(C(C)C)C(C)C`, the composite z-score was 1.04.

Compound `C=CCOC(=O)[C@@H]1[C@H]2C(=O)O[C@H](c3ccccc3)[C@H](c3ccccc3)N2[C@H](c2ccc(OCCOC(=O)[C@H]3C[C@H]4C(=O)N[C@@H](CCCCNC(C)=O)C(=O)N4[C@H]3c3ccc(O)cc3)cc2)[C@@]12C(=O)Nc1ccc(I)cc12` showed a composite z-score of 0.894.

`C[C@]1(C(=O)NCCN2CCOCC2)c2ccccc2C(=O)N(Cc2ccccc2)[C@H]1c1ccc(CO)cc1`: the composite z-score is -0.385.

The compound `C=CCN(C(=O)C1N(c2ccc(CCO)cc2)C(=O)C2C(C(=O)O)C3C=CC21O3)C(C)(C)C` (stereo unspecified) returned a composite z-score of -0.55.

Regarding `CCOC(=O)C[C@H]1[C@H](OC(=O)Cc2ccc3c(c2)OCO3)[C@@H](NC(=O)c2ccc3ccccc3c2)c2cc(OCCCO)ccc2N1C(=O)Cc1ccc(OC)cc1`, the composite z-score was 0.836.

The compound `COc1ccc([Si](C)(C)[C@H]2[C@H](CCO)O[C@@]3(C(=O)N(Cc4ccc(N5CCCCC5=O)cc4)c4ccccc43)[C@@H]2C)cc1` showed a composite z-score of 1.1.

The compound `COc1cc(CO)cc(I)c1O[C@H]1C=C(C(=O)NCCO)C[C@@H](N(CC2CCCCC2)C(=O)c2cc3ccccc3oc2=O)[C@@H]1O` had a composite z-score of 0.238.

As to `COC(=O)C1=CC(c2ccc(CO)cc2)=CC(C2CC2)N(Cc2sc3ccccc3c2Cl)C=C1C(=O)OC` (stereo unspecified), the composite z-score stood at 1.19.

With `CSCC[C@@H]1NC(=O)CC=C[C@@H](C)COC(=O)[C@H](CCSC)NC(=O)CC=C[C@@H](C)COC1=O`, the composite z-score was -0.111.

Consider `COC(=O)[C@@]1(Cc2ccc(OC)cc2)[C@H]2c3cc(C(=O)N(C)C)n(CCc4ccc(OC)c(Br)c4)c3C[C@H]2CN1C(=O)c1ccccc1`, for which the composite z-score turned out to be 1.23.

Compound `COCC(=C=CC[C@H](O)c1ccc(OCCO)cc1)C[C@H](O)c1ccccn1` displayed a composite z-score of 0.401.

`O=C(NCc1ccccc1)[C@@]1(Cc2ccccc2)COC(c2ccc(OCCCO)cc2)=N1` had a composite z-score of 1.17.

The compound `CO[C@@H]1COC(=O)[C@H](C)NC(=O)CC=C[C@@H](C)[C@H](OC)COC(=O)[C@H](C)NC(=O)CC=C[C@H]1C` displayed a composite z-score of 0.207.

For `CCCC=C(CCC)[C@@H](NS(=O)(=O)c1ccc(C(F)(F)F)cc1)c1ccc(-c2ccccc2)cc1`, the composite z-score was determined as 1.23.

For `CC(C)(C)OC(=O)CC[C@]1(C(=O)N2CCCCC2)N=C(c2ccc(OCCCO)cc2)O[C@H]1c1ccccc1`, the composite z-score was found to be 1.2.

For `CC(=O)NCCCC[C@@H]1NC(=O)[C@@H]2C[C@H](C(=O)NCCCCCNC(=O)CS)[C@H](c3ccc(O)cc3)N2C1=O`, the composite z-score was -0.265.

`C=CCC(OC(C)=O)[C@@H]1[C@@H](N(Cc2ccc(-c3cccc(C(F)(F)F)c3)o2)C(=O)Cc2ccc(F)cc2)c2cc(OCCCO)ccc2N1C(=O)c1ccc(-c2ccccc2)cc1` (stereo partly specified) displayed a composite z-score of -0.922.

In turn, `CO[C@]12C=C(Br)[C@@H](C[C@@H]1c1ccccc1)[C@@]1(CO1)C2=O` showed a composite z-score of -0.0095.

In the case of `COCCOC(=O)N1C(=O)[C@@]2(c3cc(C#CCC(C(=O)OC)C(=O)OC)ccc31)[C@H](c1ccccc1OCCO)N1[C@H](c3ccccc3)[C@H](c3ccccc3)OC(=O)[C@H]1[C@@H]2C(=O)N1CCCCCCC1`, the composite z-score turned out to be 1.18.

The compound `CCOC(=O)C1=CC[C@@H](c2ccccc2)N(S(=O)(=O)c2ccc(C)cc2)[C@H]1C` returned a composite z-score of 1.24.

For `O=C1c2ccccc2[C@](Cc2ccccc2I)(C(=O)NCC(F)(F)F)[C@H](c2ccc(CO)cc2)N1Cc1ccccc1C(F)(F)F`, the composite z-score was determined as 1.22.

The values above are taken from PubChem BioAssay.
